# Laboratory results: PubChem BioAssay (NCI)
# The panel holds about 83,000 compounds, 20% with a hit somewhere; the sample as a whole holds those more often.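 Cells were grown in 96-well plates and exposed to the test compound at a single concentration for 48 hours; results are reported as percent growth, with values below 10 considered active.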 The source made the active and inactive calls.
# System: SR leukemia
# Test: NCI-60 one-dose screen, 48 h (100 = growth as untreated, 0 = no growth, -100 = all killed)
# Settings: 10 µM unless noted
# Procedure: Growth inhibition of the SR human tumor cell line is measured as a screen for anti-cancer activity. Cells are grown in 96 well plates and exposed to the test compound for 48 hours. Compounds are tested at a single concentration, which is 10^-5 M for most compounds. The reported endpoint is percent growth (GI% or GIPRCNT), where numbers from 0 - 100% represent growth inhibition, and numbers from -100% - 0 represent cell death. For example, a value of 40 represents 60% growth inhibition. A value of 0 means no net growth occurred over the course of the experiment. A value of -40 indicates 40% of cells at the beginning of the experiment died by the end of the experiment. A value of -100 means all cells are dead at the end of the experiment.
# NCI-60 Human Tumor Cell Lines Screen was performed using the standard one-dose NCI protocol, which is described in more detail at https://dtp.cancer.gov/discovery_development/nci-60/default.htm.
# Compounds with GIPRCNT values below 10 were considered active. Activity score was based on GIPRCNT using the following formula: […]
# Score is 0 for GIPRCNT values of 100 or above, 50 for GIPRCNT values of 0, and 100 for GIPRCNT values of -100.
row,SMILES,growth
1,CC/C=C/C/C=C/C/C=C/C/C=C/C/C=C/C/C=C/CCC(=O)Nc1ccn([C@@H]2O[C@H](CO)[C@@H](O)C2(F)F)c(=O)n1,18.5% (inactive)
2,CC1(C)CC[C@]2(C(=O)N3CCOCC3)CC[C@]3(C)C(=CC[C@@H]4[C@@]5(C)CC[C@H](OC(=O)c6cccnc6)C(C)(C)[C@@H]5CC[C@]43C)[C@@H]2C1,53.7% (inactive)
3,N#Cc1c(N2CCNCC2)nc2sc3cc(Cl)c(Cl)cc3n2c1=N,116% (inactive)
4,COc1ccc(CN2C(=O)C(Cl)=C(Nc3cccc(C(F)(F)F)c3)C2=O)cc1,9.34% (active)
5,Cc1ccc(-c2cc(-c3ccccc3C)[nH]c(=O)c2C#N)s1,118% (inactive)
6,c1ccc2c(c1)nc(CN1CCOCC1)n1cc(N3CCCC3)nc21,87% (inactive)
7,CCN(CC)CCN1C(=O)c2c(c(C)c3c(oc4cc(O)ccc43)c2C)C1=O,-25.3% (active)
8,O=[N+]([O-])c1ccc(Sc2cccc[n+]2[O-])c2nonc12,1.31% (active)
9,COc1cccc(C(=O)NCCCNc2cc(-c3cn(-c4ccccc4)nc3-c3cccc(OC)c3)ccn2)c1,8.19% (active)
10,C=C(C)[C@@H]1CC[C@]2(C(=O)NC3CCCCC3)CC[C@]3(C)[C@H](CC[C@@H]4[C@@]5(C)CCCNC(C)(C)[C@@H]5CC[C@]43C)[C@@H]12,-22.5% (active)
11,Cc1ccc(NCCN(C)C)c2c(=O)c3ccccc3sc12,17% (inactive)
12,COC(=O)[C@]12CC[C@@H](C)[C@H](C)[C@@H]1C1=CC[C@@H]3[C@@]4(C)C(C=O)=C[C@@](C)(COC(=O)c5ccco5)[C@@H]4C(=O)C[C@@]3(C)[C@]1(C)CC2,32.5% (inactive)
13,Clc1cc(Cl)cc(Nc2ccc3cc(OCCCN4CCOCC4)ccc3n2)c1,1.31% (active)
14,CC1=CN2C(=O)C3C4=C(CCCC4)SC3N=C2CN1c1c(C)cccc1C (stereo not given),41.8% (inactive)
15,N#C/C(=C\c1ccc2c(c1)OCO2)n1nnc2cc(F)c(F)cc21,42.6% (inactive)
16,N#CC1=C(c2ccc(Br)cc2)NC(SCC(=O)c2ccc(Br)cc2)NC1=O (stereo not given),101% (inactive)
17,COC(=O)c1c2c(c(C)[n+]([O-])c1C)C(=O)C(NCc1ccc(F)cc1)=CC2=O,9.28% (active)
18,COC(=O)[C@]12CC[C@@H](C)[C@H](C)[C@@H]1C1=CC[C@@H]3[C@@]4(C)C(C=O)=C[C@@](C)(COC(=O)c5ccco5)C4=CC[C@@]3(C)[C@]1(C)CC2,-8.74% (active)
19,O=C(Nc1ccc(Nc2ccncc2)cc1)c1ccc(C(=O)Nc2ccc(Nc3ccncc3)cc2)cc1,52.4% (inactive)
20,COc1cc(-c2nn(-c3ccccc3)cc2-c2ccnc(NCCNS(=O)(=O)c3ccc(Cl)cc3)n2)ccc1Cl,-19.4% (active)

row,SMILES,growth
1,CCN1CCN(c2nc(C)cc(NCc3cc(Nc4ccnc5cc(Cl)ccc45)ccc3F)n2)CC1,-18.8% (active)
2,O=C(Nc1cccc(Cl)c1)c1cc(N=Nc2ccc([N+](=O)[O-])cc2Cl)ccc1O,20.7% (inactive)
3,O=C(O)C1CCC(=O)N1C(=O)OCc1ccccc1 (stereo not given),89.4% (inactive)
4,CN(Cc1cnc2nc(N)nc(N)c2n1)c1ccc(C(=O)N[C@@H](CCc2nn[nH]n2)c2nn[nH]n2)cc1,29.2% (inactive)
5,N#CCN1C(=O)C2C3=C(CCCC3)SC2N=C1CN1CCCC1 (stereo not given),81.1% (inactive)
6,COC1=C(OC)C(=O)C(OC)=C(OC)C1=O,94.4% (inactive)
7,CC/C=C\C/C=C\C[C@H](O)C/C=C1/C(=O)C=C[C@@H]1C/C=C\CCCC(=O)O,6.21% (active)
8,CCN(CC)CCN1CC(O)=C(c2nc(-c3ccc(Cl)cc3)cs2)C1=N,-4.58% (active)
9,CCCCCCCCCCCCCCCCCCOc1ccccc1CC(=O)OCCC[N+](C)(C)C,56.6% (inactive)
10,N#CC1=C(NC=O)Oc2c(ccc3ccccc23)C1c1ccccc1 (stereo not given),22.9% (inactive)
11,O=C(CCCCCCN1CC(=O)N2[C@@H](c3ccccc3Cl)c3[nH]c4ccccc4c3C[C@H]2C1=O)NO,15.9% (inactive)
12,COc1ccc(-c2csc(C3=C(O)CN(CCCN4CCCC4=O)C3=N)n2)cc1OC,77.1% (inactive)
13,c1c[nH]c(CNC2CCCCC2)c1,144% (inactive)
14,COc1ccc(-c2nc(SC(C)C)nc(NNC(N)=S)c2C#N)cc1,24.4% (inactive)
15,NC(=S)Nc1cccc(O)c1,82.4% (inactive)
16,O=C(N/N=C/c1ccncc1)c1ccc(C(F)(F)F)nc1Nc1cccc(C(F)(F)F)c1,2.02% (active)
17,C[n+]1cccc(CC(=O)NO)c1,98.4% (inactive)
18,C=C1C(=O)O[C@H]2[C@H]1CC/C(COC(=O)C(=O)c1c[nH]c3ccc(OC)cc13)=C\CC[C@@]1(C)O[C@@H]21,-2.97% (active)
19,O=C(NCCNc1cc(-c2cn(-c3ccccc3)nc2-c2cccc(O)c2)ccn1)Nc1ccccc1,2.22% (active)
20,O=C(NC(CSSCC(NC(=O)c1ccccc1)C(=O)O)C(=O)O)c1ccccc1 (stereo not given),15.3% (inactive)
